The values that follow come from PubChem BioAssay (EPA / NIEHS).

Test [1] is described as follows: ACEA_AR_antagonist_AUC_viability: ACEA Biosciences xCELLigence Real-Time Cell Analysis on Androgen Receptor Antagonism for Viability (AID 2283776).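 Further: 22Rv1 human prostate cancer cells growing on impedance electrode plates; hits lower the growth signal relative to DMSO meaning cytotoxicity.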 The method in brief: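 Impedance read-out (RT-CES): area under growth curve at 80 h post-dose, loss of signal scored vs DMSO baseline. 22Rv1 cells; 8-pt 1:4 series, top 100 uM final, ≤0.5% DMSO; biological duplicate.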

The nature of test [2]: ACEA_ER_AUC_viability: ACEA Biosciences xCELLigence Real-Time Cell Analysis on Estrogen Receptor Agonism for Viability (AID 2283782).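 Further: hit means loss of impedance signal meaning reduced cell growth or viability.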 The method in brief: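 Viability endpoint: reduced impedance area under the curve relative to DMSO, recorded by real-time electrode sensing over ~80 h of continuous exposure. Duplicate plates of T47D in hormone-depleted medium; eight concentrations, 1:4 dilutions, 100 uM maximum.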

Test [3] in a line: ACEA_AR_agonist_AUC_viability: ACEA Biosciences xCELLigence Real-Time Cell Analysis on Androgen Receptor Agonism for Viability (AID 2283775).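 On AC50: viability read 80 hours after compound addition.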 Summed up: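 22Rv1 cells; impedance growth kinetics; 8-pt 1:4 dilutions from 100 uM top final, ≤0.5% DMSO; n = 2; 80 h read; AUC viability, loss-of-signal vs DMSO.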
For test [4], the target named is AR (gene 367) (UniProt P10275). As to the kind of experiment: ACEA_AR_agonist_80hr: ACEA Biosciences xCELLigence Real-Time Cell Analysis on Androgen Receptor Agonism for Proliferation (AID 2283783).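 Further: hits increase impedance growth signal above DMSO baseline.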 The method in brief:
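Eight concentrations, 1:4 serial dilution from a 100 uM final top, in biological duplicate. Impedance-based real-time growth of 22Rv1 cells after overnight baseline, recorded hourly and read at 80 hours. Controls: testosterone, MG132, assay media.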

Test [5] addresses AR (gene 367) (UniProt P10275). Briefly: ACEA_AR_antagonist_80hr: ACEA Biosciences xCELLigence Real-Time Cell Analysis on Androgen Receptor Antagonism for Proliferation (AID 2283787).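 Further: 22Rv1 human prostate cancer cells with growth followed by electrical impedance; hits lower the impedance growth signal relative to DMSO.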 The method in brief: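 Impedance-based real-time growth of 22Rv1 prostate cells, read 80 h after dosing. Eight concentrations, 1:4 series, top 100 uM final (0.5% DMSO), n = 2; signal decrease scored against DMSO.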

Test [6] in a line: STM_H9_NormalizedViability: Cytotoxicity Assessment at 120 hours in the Stemina devTOX quickPredict H9 human embryonic stem cell (hESC)-based Assay (AID 2283784). The method in brief:
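Viability of the cell layer was taken from live-cell protease cleavage of a fluorogenic substrate after compound exposure of undifferentiated H9 stem cells, with replenishment each 24h. Fluorescence was normalized to vehicle (0.1% DMSO).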

Records with an inconclusive call do not appear. Activity calls are given as the source filed them. How the source made its calls: active means hit-call score of the fitted dose curve at least 0.9, where 1 is the maximum; inconclusive means response in the unintended direction; inactive means score below 0.9.

As a reminder, the AC50 is the concentration at which the activity in the assay is half-maximal.

Sequence of AR (gene 367) (P10275 whole entry, looked up): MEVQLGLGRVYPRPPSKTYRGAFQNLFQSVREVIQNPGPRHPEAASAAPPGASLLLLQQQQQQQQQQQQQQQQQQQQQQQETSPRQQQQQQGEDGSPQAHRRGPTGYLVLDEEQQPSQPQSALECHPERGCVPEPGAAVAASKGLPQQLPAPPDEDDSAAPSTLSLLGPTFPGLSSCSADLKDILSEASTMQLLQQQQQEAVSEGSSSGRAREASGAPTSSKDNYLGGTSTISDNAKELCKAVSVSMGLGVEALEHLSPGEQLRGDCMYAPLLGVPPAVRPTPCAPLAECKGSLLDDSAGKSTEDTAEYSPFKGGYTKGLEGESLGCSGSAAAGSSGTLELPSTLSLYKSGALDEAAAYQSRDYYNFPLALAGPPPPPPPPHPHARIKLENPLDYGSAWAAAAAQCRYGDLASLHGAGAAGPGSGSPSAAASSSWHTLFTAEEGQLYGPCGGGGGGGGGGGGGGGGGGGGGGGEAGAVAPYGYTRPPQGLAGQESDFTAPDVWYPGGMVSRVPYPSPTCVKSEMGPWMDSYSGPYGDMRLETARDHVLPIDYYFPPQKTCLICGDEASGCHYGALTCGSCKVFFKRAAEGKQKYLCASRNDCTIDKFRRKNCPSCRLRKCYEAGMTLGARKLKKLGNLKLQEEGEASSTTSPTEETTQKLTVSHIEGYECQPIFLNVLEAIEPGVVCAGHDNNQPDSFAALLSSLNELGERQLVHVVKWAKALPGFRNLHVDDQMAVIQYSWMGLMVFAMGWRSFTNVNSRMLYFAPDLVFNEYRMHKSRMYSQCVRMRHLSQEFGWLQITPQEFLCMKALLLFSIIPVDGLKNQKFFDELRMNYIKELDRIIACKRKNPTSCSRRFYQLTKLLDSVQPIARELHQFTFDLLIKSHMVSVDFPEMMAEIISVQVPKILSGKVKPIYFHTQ

As to `COC(=O)NS(=O)(=O)c1ccc(N)cc1`, the outcome in test [1] and in test [2] was inactive.

As for `COP(=S)(OC)SCn1nnc2ccccc2c1=O`, the AC50 in test [3] is 79.9 µM (active); in test [1], 64.7 µM (active); in the test with AR (gene 367) [5], 83.1 µM (active). The outcome with AR (gene 367) [4] was inactive.

Regarding `CNC(=O)Oc1cccc2ccccc12`, the AC50 in test [1] was 24.8 µM (active). In addition, the outcome in test [2] was inactive.

For `CCOc1cc(C(C)(C)C)ccc1C1COC(c2c(F)cccc2F)=N1` (stereo not drawn), the concentration at half-maximal activity (AC50) was 24 µM (active) in test [3], 19.1 µM (active) in test [1], 51.2 µM (active) in test [2] and 13.2 µM (active) in the test with AR (gene 367) [5]. In the test with AR (gene 367) [4], the call was inactive.

In the case of `O=C1C2CC=CCC2C(=O)N1SC(Cl)(Cl)Cl` (stereo not drawn), the AC50 in test [3] is 24.5 µM (active); in test [1] it was 17.2 µM (active). Also, the outcome in test [6] was inactive.

As for `COCc1cnc(C2=NC(C)(C(C)C)C(=O)N2)c(C(=O)O)c1` (stereo not drawn), the outcome (in test [2]; with AR (gene 367) [4]; in test [6]) was inactive.

On to `N#Cc1c[nH]cc1-c1cccc2c1OC(F)(F)O2`, for which the AC50 is 32.5 µM (active) in test [3] and 76.4 µM (active) in test [6]. In test [2], the compound was called inactive.

In the case of `O=C(O)c1c(Cl)ccc2cc(Cl)cnc12`, the compound was classed as inactive in test [1] and in test [2].

Regarding `Clc1cccc(C(Cl)(Cl)Cl)n1`, the compound was called inactive (in test [3]; in test [1]; in test [2]; in test [6]; in the test with AR (gene 367) [5]).

In the case of `N#CN=C1SCCN1Cc1ccc(Cl)nc1`, the call in test [3], in test [1] and in test [6] was inactive.

For the compound `CCOc1nc(C(Cl)(Cl)Cl)ns1`, the compound was classed as inactive in test [3], in test [1] and in test [6].

Turning to `CCCCC(O)(Cn1cncn1)c1ccc(Cl)cc1Cl` (stereo not drawn), the concentration at half-maximal activity (AC50) is 69.8 µM (active) in test [3]; 50 µM (active) in test [1]; 75.5 µM (active) in test [2]; 78.3 µM (active) in test [6]; 57.3 µM (active) with AR (gene 367) [5]. In addition, the result with AR (gene 367) [4] was inactive.

Turning to `O=C(Nc1ccccc1-c1ccc(Cl)cc1)c1cccnc1Cl`, the figures for the concentration at half-maximal activity (AC50) in test [3] and in test [1] were 61.3 µM (active) and 50 µM (active), respectively. Moreover, the compound was classed as inactive in test [2] and in test [6].

For the compound `COc1ccc(-c2ccccc2)cc1NNC(=O)OC(C)C`, the call (in test [3]; in test [1]; in test [2]; in the test with AR (gene 367) [5]) was inactive. Further, the AC50 in test [6] was 45.6 µM (active).

On to `CC(C)(C)C(=O)C(Oc1ccc(Cl)cc1)n1cncn1` (stereo not drawn), for which the outcome in test [3], in test [1] and in test [6] was inactive.

Consider `CC(C)N1C(=O)N(c2ccccc2)CSC1=NC(C)(C)C`, for which the AC50 in test [3] was 28.9 µM (active); in test [1], 50 µM (active); in test [2] it was 89.6 µM (active); with AR (gene 367) [5], 50 µM (active).

On to `CS(=O)(=O)c1ccc(C(=O)C2C(=O)CCCC2=O)c([N+](=O)[O-])c1`, for which the outcome in test [6] was inactive.

Take `COC(=O)N(C(=O)N1CO[C@@]2(C(=O)OC)Cc3cc(Cl)ccc3C2=N1)c1ccc(OC(F)(F)F)cc1`: the AC50 in test [3] was 18.3 µM (active); in test [1], 18.5 µM (active); in test [2] it was 69.2 µM (active); in the test with AR (gene 367) [5], 40 µM (active).

As to `CC1(C)CON(Cc2ccccc2Cl)C1=O`, the compound was called inactive in test [3] and in test [6]. Further, the AC50 in test [1] was 18.6 µM (active).

Regarding `COC(=O)c1c(C(F)F)nc(C(F)(F)F)c(C2=NCCS2)c1CC(C)C`, the result (in test [3]; in test [1]; in the test with AR (gene 367) [5]) was inactive.

As to `CCOP(=S)(OCC)Oc1nc(Cl)n(C(C)C)n1`, the call in test [3], in test [1] and in test [6] was inactive.

Regarding `Nc1c(Cl)c(F)nc(OCC(=O)O)c1Cl`, the compound was called inactive (in test [3]; in test [1]; in the test with AR (gene 367) [4]; with AR (gene 367) [5]).

On to `Cc1cnc(C2=NC(C)(C(C)C)C(=O)N2)c(C(=O)O)c1` (stereo not drawn), for which the compound was classed as inactive (in test [3]; in test [1]; in the test with AR (gene 367) [4]; with AR (gene 367) [5]).

Regarding `CC(C)Nc1nc(Cl)nc(NC(C)C)n1`, the compound was called inactive in test [1], in test [2] and in test [6].

As to `CCNP(=S)(OC)O/C(C)=C/C(=O)OC(C)C` (stereo not drawn), the outcome in test [3], in test [1] and in test [6] was inactive.

With `Cn1c(-c2ccccc2)cc(-c2ccccc2)[n+]1C`, the concentration at half-maximal activity (AC50) in test [3] was 28.7 µM (active); in test [1], 41.7 µM (active); in test [6], 31.1 µM (active).
